# From PubChem BioAssay
# LmPK inh = LmPK (Leishmania mexicana) enzyme inhibition. Q27686. purified LmPK, Kinase-Glo ATP luminescence, 1 h. Potency, µM (titrated, usually from 57.5 µM), for the others: top-dose activity change, negative = inhibition, actives largely listed as inhibitors. 290,000 compounds, 0.37% hits; note: potency is the fitted concentration of half-maximal effect; % is set by controls: 0 for no effect and ±100 for the full control effect
# Target sequence (Q27686 whole entry, looked up): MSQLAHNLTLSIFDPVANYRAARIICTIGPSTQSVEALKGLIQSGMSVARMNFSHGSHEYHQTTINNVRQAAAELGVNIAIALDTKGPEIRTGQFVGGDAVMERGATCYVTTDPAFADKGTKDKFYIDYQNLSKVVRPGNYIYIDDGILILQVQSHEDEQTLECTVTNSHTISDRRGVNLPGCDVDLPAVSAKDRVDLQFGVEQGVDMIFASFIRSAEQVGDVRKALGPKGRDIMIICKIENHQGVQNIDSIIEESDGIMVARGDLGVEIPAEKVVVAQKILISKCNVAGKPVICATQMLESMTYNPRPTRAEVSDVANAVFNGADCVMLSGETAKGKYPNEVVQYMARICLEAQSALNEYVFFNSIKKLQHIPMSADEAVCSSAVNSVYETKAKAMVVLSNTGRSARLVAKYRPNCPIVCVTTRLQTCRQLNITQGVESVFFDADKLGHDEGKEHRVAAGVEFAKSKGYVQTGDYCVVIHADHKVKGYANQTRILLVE
#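 0.1 nM LmPK, 0.5 mM PEP, 0.1 mM ADP; 50 mM imidazole pH 7.2, 7 mM MgCl2, 50 mM KCl; 1 h RT. Kinase-Glo luminescence readout, normalized to no-enzyme (full inhibition) and uninhibited wells.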
# Sm TGR inh = blocks Schistosoma mansoni thioredoxin glutathione reductase. purified TGR, DTNB reduction, TNB absorbance 405 nm. 360,000 compounds, 3% hits. Potency, µM (series often up to 114 µM), for the others: top-dose activity change, negative = inhibition, actives largely listed as inhibitors. Q962Y6; note: potency is the fitted concentration of half-maximal effect; % is set by controls: 0 for no effect and ±100 for the full control effect; nearly all actives have a fitted effect of over 60% in size
#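 First, TGR (20 nM dispensed) and NADPH were mixed with compound. Second, a 15 min room-temperature incubation followed. Third, further NADPH and then DTNB were added to start the reaction. Finally, TNB absorbance was monitored kinetically.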
# Shiga inhibitor = inhibitors of Shiga toxin in Vero cells; Vero cells, Shiga toxin protein synthesis inhibition reporter; AID 2315; inhibition, % at 38.7 µM; 290,000 compounds, 9.2% hits; in the data active = inhibition mostly above about 28%, no sharp cut-off; inactive = mostly below about 43%; note: 0% is about no effect
# Tb PYK inh = blocks Trypanosoma brucei pyruvate kinase | TbPYK enzyme, Kinase-Glo Plus ATP luminescence, 45 min | Potency, µM (doses to about 76.8 µM), inactives show at the top dose activity, negative = inhibition, hits mostly inhibitors | AID 624173 | 410,000 compounds, 0.12% hits | Q57TT1; note: potency is the fitted concentration of half-maximal effect; % is set by controls: 0 for no effect and ±100 for the full control effect; nearly all actives have a fitted effect of over 50% in size
#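 Quantitative HTS: titrated library compounds versus trypanosomal pyruvate kinase in TEA buffer (pH 7.2) containing KCl, MgCl2, BSA and Tween-20. Reactions were initiated with ADP, 130 uM final. Kinase-Glo Plus luminescence was read after 45 min at RT.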
# Cycloheximide cs = affects cycloheximide protein synthesis inhibition readout, counter-screen; cell reporter, cycloheximide protein synthesis inhibition counterscreen; max response, %; 300,000 compounds, 12% hits; AID 2314; in the data active = max response mostly above about 13%, no sharp cut-off; inactive = mostly below about 14%; note: read at 38.3 µM for the half of the compounds with a filed dose; 0% is about no effect
# FBPA Giardia inh = blocks Giardia fructose-bisphosphate aldolase activity; purified Giardia FBPA; Potency, µM (highest dose often 59.6 µM), without a hit: top-dose activity, negative = inhibition, actives largely listed as inhibitors; 290,000 compounds, 0.71% hits; AID 2451; note: potency is the fitted concentration of half-maximal effect; % is set by controls: 0 for no effect and ±100 for the full control effect; nearly all actives have a fitted effect of over 55% in size
#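 Giardia FBPA (40 nM reagent) was preincubated 10 min at RT with compound (up to 57.5 uM final), then substrate plus GAPDH/TPI/NAD/arsenate coupling system with diaphorase/resazurin was added; resorufin fluorescence (525/598 nm) was read after 20 min.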
# An asterisk follows results filed as active; ? = inconclusive; . = no result shown; + = active, no number; [ ] = another dose, or the depositor's remark. This excerpt belongs to a sample that is enriched for hits. Unless noted, calls come from the whole dose curve; as a rule, active = well fitted curve in the direction sought with a large enough effect; inconclusive = small, poorly fitted or top-dose-only effect, or another doubt; inactive = no such curve, though single readings can be large; an effect the other way counts as inactive or inconclusive.
SMILES,LmPK inh,Sm TGR inh,Shiga inhibitor,Tb PYK inh,Cycloheximide cs,FBPA Giardia inh
Cc1ccc(C2=NOC(C)(c3sc(-c4ccc(Cl)cc4)nc3C)C2)cc1 (stereo not given),.,.,.,-1%,.,.
Cc1ccccc1NC(=O)c1ccc2c(c1)OCCO2,-11%,4%,137*,-5%,18*,-2%
O=C(/C=C/c1ccccc1)Nc1cccc(C(=O)N2CCCCC2)c1,.,.,.,1%,.,.
CCOc1ccc(-c2cc3c(=O)n(CC(=O)Nc4c(C)cccc4C)ccn3n2)cc1,.,-3%,.,3%,.,.
O=C(c1ccc(Nc2cccc(C(F)(F)F)c2)nc1)N1CCCC1,4%,-11%,19,-17%,9,4%
Cc1ccc(S(=O)(=O)CCc2nc3ccccc3s2)cc1C,-4%,4%,25,-11%,13*,-7%
COc1ccc(Cn2c(C3CC3)nc3ccc(NC(=O)C4CC4)cc3c2=O)cc1,-10%,-3%,84*,1%,24*,-3%
CCOc1ccc(OCC(=O)NCCS(=O)(=O)N2CCN(c3ccccc3F)CC2)cc1,.,3%,.,-2%,.,.
COc1ccc(NC(=O)Nc2ccc(F)cc2)c(C)c1,0%,3%,50,-12%,19,8%
NC(=O)c1ccc(NC(=O)COC(=O)CCN=C2NS(=O)(=O)c3ccccc32)cc1,.,-6%,.,-8%,.,.
NC(N)=NS(=O)(=O)c1ccc(NC(=S)NC(=O)/C=C/c2ccco2)cc1,3%,-36%,-13,-5%,-2,0%
O=C(NC(=S)NNC(=O)c1ccccc1O)c1cccnc1,0%,-5%,51*,-19%,14,20%
COc1ccc(NC(=O)Cn2ccn(-c3ccc(F)c(F)c3)c(=O)c2=O)cc1Cl,.,-3%,.,1%,.,.
Cc1ccc(OCC(O)CNC(=O)c2ccccc2C(=O)O)cc1 (stereo not given),2%,1%,33,-1%,18*,0%
CCCCC#Cc1nc(N)c2ncn([C@@H]3O[C@H](C(=O)NCC)[C@@H](O)[C@H]3O)c2n1,.,.,.,.,.,2%
O=C(O)CCc1ccc(S(=O)(=O)Nc2ccccc2C(=O)NCCc2ccccc2)cc1,1%,-17%,80*,-4%,30*,-14%
COc1cc(C=C2C(=O)NC(=O)NC2=O)ccc1OS(=O)(=O)c1ccccc1[N+](=O)[O-],9%,2.8µM*,57*,-26%,21,-26%
O=C(NCc1ccccc1Cl)c1ccc2c(c1)ncn2-c1cccc(F)c1,.,5%,.,4%,.,.
CN(CC(=O)Nc1ccccc1Br)C(=O)c1ccc(COc2ccccc2)cc1,-7%,5%,11,-10%,19*,.
COc1ccc2cc3c(N)nn(C(=O)c4ccccc4Cl)c3nc2c1,0%,-1%,-16,-1%,-1,3%
O=C1CC(c2ccco2)CC(O)=C1C=NCCN1CCNCC1 (stereo not given),-3%,40µM*,-2,1%,-2,-15%
COC(=O)CN=C1OC(=O)N2C(=O)C3=C4C(C[C@H]5C(=O)N(c6ccccc6)C(=O)[C@H]5[C@H]4[C@@]12Cc1ccccc1)[C@H]1C(=O)N(c2ccccc2)C(=O)[C@H]1[C@H]3C (stereo not given in full),.,.,.,.,.,2%
CC(=O)Nc1ccc(SCC(=O)c2cc(C)ccc2C)cc1,3%,-4%,-10,-5%,4,6%
Oc1ccc(-c2nc3ncccn3c2Nc2ccc3c(c2)OCO3)cc1,2%,-22%,-22,-4%,-4,-1%
O=C(Cn1cnc2sc(-c3ccccc3)cc2c1=O)N1CCOCC1,-2%,10%,-11,-11%,-3,1%
SMILES,LmPK inh,Sm TGR inh,Shiga inhibitor,Tb PYK inh,Cycloheximide cs,FBPA Giardia inh
CSC1=NSC2=NC(=O)/C(=C\c3coc4ccccc4c3=O)C(=N)N12,5%,-23%,-7,-8%,-2,7%
O=C1c2ccccc2-c2ccc(C(=O)N3CCCCC3)cc21,-6%,2%[57.1 µM],153,3%,31*,-6%
CCCCS(=O)(=O)Nc1ccc(C)cn1,-1%,-17%,18,-30%,-3,7.9µM*
COc1ccccc1NC(=O)C1=C(C)Nc2nc(-c3ccco3)nn2C1c1cccc(C)c1 (stereo not given),.,-33%,.,-6%,.,.
O=C1S/C(=C/c2ccc(N3CCOCC3)o2)C(=O)N1Cc1ccc(F)cc1,-6%,1µM*,-10,?,-2,.
C/C(=N\NC(=O)c1cccc(Cl)c1)c1cccc(NC(=O)c2ccco2)c1,7%,-1%,91*,-16%,24*,-1%
O=C(NCCN1C(=O)C2C3C=CC(C3)C2C1=O)Nc1ccc(Br)cc1 (stereo not given),2%,2%,65*,-4%,83*,2%
O=C(N/N=C/c1ccoc1)c1ccccc1Br,2%,-18%,2,-2%,7,2%
COCCCn1c(C23CC4CC(CC(C4)C2)C3)n[nH]c1=S,-9%,10%,0,?,1,25%
CCOc1ccc(NC(=O)CSc2nnc(-c3ccc(C)cc3)c(-c3ccc(C)cc3)n2)cc1,.,-9%,.,-4%,.,.
COc1ccc2[nH]c3c(NCCC4=CCCCC4)ncnc3c2c1,1%,-6%,125*,3%,33*,2%
CC(=O)Nc1cccc(NC(=O)c2ccc(C)c([N+](=O)[O-])c2)c1,-9%,4%,41,-5%,26*,-4%
CC(C)[C@H](NS(=O)(=O)c1ccc2c(c1)OCCO2)C(=O)OCC(=O)Nc1ccccc1,1%,-5%,45,0%,14*,0%
O=C(N/N=C/c1c(O)n(C2CC2)c(=S)[nH]c1=O)c1ccccc1O,3%,-14%,26,1%,25*,7%
COc1ccccc1/C=C/C(=O)OCC(=O)NCc1ccco1,-4%,1%,12,1%,9,5%
CC(=O)c1ccc(NC(=O)C2Cc3ccccc3CN2C(=O)c2ccccc2)cc1 (stereo not given),-3%,-1%,41*,-6%,11*,-23%
CC1(C)Cc2c(sc(NC(=O)Cc3ccccc3)c2C#N)CO1,3%,-30%,24,-1%,1,12%
Cc1ccc2c(c1)N=C(c1ccc(Cl)cc1)CO2,?,-18%,56*,-8%,53*,0%
Cn1c(=NC(=O)c2cccc([N+](=O)[O-])c2)sc2ccccc21,-9%,4%,119*,4%,27*,1%
O=C(NC(=S)NNC(=O)c1ccc(Cl)cc1Cl)c1cccnc1,1%,-5%,32,-18%,-3,?
CC(/C=C/c1ccco1)=N/NC(=O)Cc1cccs1,-1%,25µM*,-30,-8%,14*,-1%
CC(C)OC(=O)[C@@H]1CC[C@H](C)[C@@H](CCC[C@@H]2C[C@@H](O)C[C@H](CC#N)O2)O1,.,.,.,.,.,4%
O=C(CSc1ncc(-c2ccccc2)[nH]1)Nc1cccc(O)c1,12%,0%,34,0%,12*,-6%
